# Assay outcomes (PubChem BioAssay)
# In the library only some 3.5% were active in any assay of this set; here they are far more common.
# FBW7 act: activators of human E3 ligase FBW7 | Q969H0 | AlphaScreen FBW7–phospho-cyclin E peptide binding, activator screen | normalized activity (activation), % at 26.1 µM | 0.13% of 650,000 active; in the data active = normalized activity above about 1.9%;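 also: purified mutant Fbw7 with reduced substrate affinity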
# GPR151 activ: activates the human receptor GPR151; Q8TDV0; PathHunter beta-arrestin GPR151 cells, luminescence; activation, % at 11.2 µM; 1% of 650,000 active; in the data active = activation above about 4.9%;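 also: 0% = median of compound wells and 100% = cells with positive control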
# MITF inh: human MITF inhibition, primary screen; O75030; AlphaScreen MITF homodimerization, bead proximity signal; inhibition, % at 2.6 µM; 0.91% of 650,000 active; AID 1259374; in the data active = inhibition above about 50%;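 also: 0% = vehicle wells with protein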
# TEAD-YAP inh: TEAD-YAP interaction inhibition; 1.4% of 640,000 active; inhibition, % at 9.12 µM; HEK-TIYL cells, TEAD-Gal4/YAP UAS-luciferase luminescence; in the data active = inhibition above about 32%;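 also: 0% = median of test compound wells and 100% = reference inhibitor wells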
# MITF inh conf: confirmation of human MITF inhibitors; shares compounds with MITF inh; AID 1259372; AlphaScreen MITF homodimerization, biotin/His-MITF beads; 16% of 4,700 active; inhibition, % at 2.6 µM;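 active = inhibition above a cutoff derived from the DMSO control wells, cut at about 28% in these data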;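 also: 0% = MITF dimer wells with DMSO only; inhibitors lower the bead chemiluminescence by keeping MITF from dimerizing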
# AlphaScreen DR: counter-screen: compounds optically interfering with AlphaScreen | 6% of 480 active | IC50, µM | shares compounds with MITF inh | AID 1259373 | AlphaScreen optical interference counterscreen, cell-free; call rule not given here
# AlphaScreen intf2: optically interferes with AlphaScreen signal; inhibition, % at 2.6 µM; shares compounds with MITF inh; 7.6% of 4,700 active; AID 1259376; LysRS AlphaScreen counterscreen, signal interference, triplicate;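 active = inhibition above a cutoff derived from the DMSO control wells, cut at about 30% in these data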
# * marks the source's active call; other numbers are inactive results; nt = not tested or not shown.
SMILES,FBW7 act,GPR151 activ,MITF inh,TEAD-YAP inh,MITF inh conf,AlphaScreen intf2,others
O=C(C1CCN(Cc2ccccc2)CC1)N1CCN(C/C=C/c2ccccc2)CC1,0.1,2.4,59.6*,16.5,9.7,12.9,
C=CCN(CC=C)CCOc1ccc(C(=O)OC)cc1,0.4,-2.6,50.6*,-7.5,-10.0,-7.4,
CN(C)S(=O)(=O)c1ccc(C(=O)OC2CCCCCCC2)cc1,0.0,1.0,-1.2,-0.7,nt,nt,
CN(Cc1ccccc1)c1ccnc2c(-c3ccc(CO)cc3)cnn12,0.2,0.3,-12.5,-39.2,nt,nt,
COc1ccccc1NC(=O)C1=C(C)NC(SCC(=O)Nc2cccc(C)c2C)=C(C#N)C1c1ccco1 (configuration not stated),-0.2,-0.3,56.1*,32.2*,3.3,7.4,
c1cncc(-c2n[nH]c(C3CCN(Cc4ccncc4)CC3)n2)c1,-0.1,-0.9,53.6*,-2.8,5.0,10.7,
COc1cc(CNc2ncc(-c3ccc4c(c3)OCO4)n2C)cc(OC)c1OC,-0.3,-0.2,19.2,15.0,nt,nt,
COc1cccc(CN2CCN(C(=O)C3CC3)[C@@H](C)C2)c1,0.0,-1.1,62.5*,-7.7,18.1,20.8,
Cc1sc(NC(=O)CN(C(=O)c2cccc(Cl)c2)C2CCCCC2)c(C(N)=O)c1C,-0.1,0.4,4.2,11.3,nt,nt,
O=C(CNCc1ccc2c(c1)OCO2)Nc1ccc(N2CCCC2)cc1,-0.1,0.3,61.6*,-1.2,21.4,23.4,
COc1cc2c(cc1OC)C(C(=O)NCCC(C)C)C1c3ccccc3CCN1C2=O (configuration not stated),-0.1,-0.8,1.8,0.2,nt,nt,
COc1ccc2oc(C(=O)c3ccc(Cl)cc3)c(N)c2c1,0.6,0.3,13.5,-86.7,nt,nt,
CCOC(=O)c1cc2c(c(CSc3nc4ccccc4c(=O)n3Cc3cccs3)c1)OCOC2,0.3,0.6,0.7,-9.2,nt,nt,
CCCNS(=O)(=O)c1ccc2[nH]c3c(c2c1)CCCC3,-0.2,2.0,3.6,4.7,nt,nt,
Cc1ncc(CO)c(/C=N/NC(=S)Nc2cccc(S(=O)(=O)N(C)C)c2)c1O,-0.1,0.2,68.4*,4.3,6.9,22.3,
O=C(NC1CCCC1)C1c2ccccc2Oc2ccccc21,-0.2,-0.2,76.3*,-1.5,-2.1,-6.2,
Cc1cc(C)c(NC(=O)CC(NCc2ccco2)C(=O)O)c(C)c1 (configuration not stated),0.1,-0.2,24.1,-5.5,nt,nt,
C[C@H](O)[C@H]1NC(=O)[C@H]2CN(Cc3ccc(Cl)s3)CCN2C1=O,-0.2,0.5,5.0,-6.4,nt,nt,
CC(C)(C)CNc1cc(N2CCN(C(=O)c3cccs3)CC2)ccc1[N+](=O)[O-],-0.1,1.5,10.6,5.8,nt,nt,
Cc1cccn2cc(CN3CCCc4ccccc43)nc12,-0.1,1.9,55.3*,4.6,7.5,18.3,
COc1ccc(Br)cc1CN1C(=O)CCC1(C)C(=O)NC1CCCC1 (configuration not stated),0.0,-0.3,0.6,9.8,nt,nt,
c1ccc2cc(CN3CCSCC3)ccc2c1,0.0,0.6,57.5*,-5.7,0.9,-0.2,
Cc1ccc(C2CC(=O)C=C(O)C2)cc1 (configuration not stated),0.1,-0.6,-2.9,-1.4,nt,nt,
O=C(CNC1CCCCC1)Nc1ccccc1N1CCOCC1,-0.1,0.3,54.8*,-7.1,6.8,14.4,
c1ccc(Cc2nc3cnccn3c2NCc2ccc3c(c2)OCO3)cc1,0.2,0.1,67.7*,3.3,7.0,10.1,
Cc1c(C(=O)NCc2ccco2)sc2ncnc(N3CCN(c4ccccc4)CC3)c12,-0.2,-0.3,1.8,1.3,nt,nt,
Cc1cccc(-n2ncc3c(Nc4ccc(C)cc4C)ncnc32)c1,0.0,0.1,8.2,-26.6,nt,nt,
COCCCNC(=O)/C(C#N)=C/c1ccc(OCC(=O)O)c(OC)c1,-0.3,-0.3,61.7*,9.7,34.7*,-8.1,AlphaScreen DR=>6.48
COc1ccc(-n2c(CN3CCSCC3)n[nH]c2=S)cc1,0.0,1.0,71.3*,16.2,-6.3,10.4,
